Compound activity: PubChem, Broad Institute
dFosB act – mouse delta FosB homodimer activation; purified delta FosB, TAMRA-CDK5 oligo fluorescence polarization; percent of positive-control signal above neutral wells; activation, % at 25 µM; 340,000 compounds, 0.99% hits; AID 493131;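 active means mean activation above about 17%, with every replicate also reaching it, limit read from the data, passing the limit was not always enough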
PglD DTNB – blocks C. jejuni PglD acetyltransferase activity; purified PglD enzyme, DTNB colorimetric CoA detection; inhibition, % at 12.5 µM; 360,000 compounds, 0.098% hits; in the data active means inhibition above about 16%, passing the limit was not always enough
CDK5 p35 inh – blocks human CDK5/p35 kinase activity | Q00535+Q15078 | 330,000 compounds, 0.01% hits | inhibition, % at 10 µM | Recombinant CDK5/p35, ADP-Glo luminescence, 60 min;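 active means highest replicate inhibition of at least 50% and at least 75% of replicates reaching 50%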;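 further: plate controls were DMSO neutral control for no effect and GW8510 at 10 µM for full effect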
Target sequence (Q00535 whole entry, looked up): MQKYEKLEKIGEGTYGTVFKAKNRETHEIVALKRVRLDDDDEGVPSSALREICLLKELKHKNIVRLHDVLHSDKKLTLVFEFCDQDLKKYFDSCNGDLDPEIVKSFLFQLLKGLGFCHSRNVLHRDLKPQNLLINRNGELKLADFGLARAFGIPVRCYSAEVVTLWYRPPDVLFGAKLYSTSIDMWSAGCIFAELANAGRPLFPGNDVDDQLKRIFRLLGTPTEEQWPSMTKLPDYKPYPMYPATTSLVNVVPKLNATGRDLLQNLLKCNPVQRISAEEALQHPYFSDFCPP
Target sequence (Q15078 whole entry, looked up): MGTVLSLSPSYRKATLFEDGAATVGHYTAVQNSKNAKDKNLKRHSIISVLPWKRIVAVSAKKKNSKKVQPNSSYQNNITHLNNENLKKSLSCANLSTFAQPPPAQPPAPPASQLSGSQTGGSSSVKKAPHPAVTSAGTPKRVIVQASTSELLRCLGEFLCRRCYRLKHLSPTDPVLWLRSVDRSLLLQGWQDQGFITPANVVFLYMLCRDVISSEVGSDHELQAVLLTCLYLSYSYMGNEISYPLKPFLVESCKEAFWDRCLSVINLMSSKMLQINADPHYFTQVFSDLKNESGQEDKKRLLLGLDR
FGF22 binding – binders of recombinant human FGF22 by thermal shift; AID 651658; activity (Tm shift, normalised), % at 9.99 µM; 340,000 compounds, 1.5% hits; SYPRO orange fluorescence; percent of sucrose octasulfate shift, DMSO zero;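 active means mean Tm shift, scaled 0 neutral to 100 positive control, at about 1.3% or above, every replicate too, limit read from the data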
SIRT5 inh – blocks human SIRT5 desuccinylation of peptide. Q9NXA8. Purified SirT5, succinyl-peptide AMC, trypsin-coupled fluorescence. inhibition, % at 15 µM. 330,000 compounds, 1.1% hits. AID 652115; in the data active means inhibition above about 15%
PvdQ inh – blocks Pseudomonas aeruginosa PvdQ acylase activity. purified PvdQ acylase, fluorescence plate reader. inhibition, % at 10 µM. 340,000 compounds, 0.063% hits; in the data active means inhibition above about 30%, passing the limit was not always enough;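 further: 0% = vehicle neutral wells and 100% = reference inhibitor wells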
* = called active by the depositor; nt = not tested or not shown. Only some compounds are listed: those with a hit (about 2.8% of all), similar ones and a draw of the others.

SMILES	dFosB act	PglD DTNB	CDK5 p35 inh	FGF22 binding	SIRT5 inh	PvdQ inh
C[C@@H]1CN([C@H](C)CO)C(=O)c2cccc(NC(=O)Nc3ccc4c(c3)OCO4)c2O[C@@H]1CN(C)S(=O)(=O)c1cn(C)cn1	nt	-2	nt	-1	16*	nt
O=C(N/N=C/c1cccn1-c1ccc(O)cc1)c1cccc2ccccc12	22*	0	2	0	-2	5
O=C(CSc1ncnc2sccc12)Nc1ccccc1	-7	nt	0	43*	-4	-13
CN(C)CCNC(=O)/C(=C/c1ccc(-c2ccc(Cl)cc2)o1)NC(=O)c1ccccc1	20*	-4	1	nt	nt	-6
O=C(Nc1nnc(Cc2ccc(Cl)cc2)s1)C1CCCO1 (configuration not stated)	-10	nt	-1	43*	-4	-6
C=CCc1c(C)nc(-c2ccccc2)nc1N/N=C/c1ccncc1	-14	nt	1	43*	-2	-10
Cc1ccc(NC(=O)CSc2nnc(-c3ccc(S(=O)(=O)N4CCCC4)cc3)o2)cc1C	70*	nt	-1	nt	nt	-7
C[C@@H](O)C#Cc1ccc([C@@H]2[C@H]3CN(C(=O)c4cccc(F)c4)CCCCN3[C@H]2CO)cc1	nt	6	nt	0	23*	nt
Nc1nc(N)c(-c2cccc(C(F)(F)F)c2)c(Cc2cccc(C(F)(F)F)c2)n1	16*	nt	1	-1	nt	-10
C[C@@H]1CN([C@@H](C)CO)C(=O)c2cc(NC(=O)Cc3cn(C)c4ccccc34)ccc2O[C@@H]1CN(C)Cc1ccc(Oc2ccccc2)cc1	nt	-2	nt	0	19*	nt
COCC(=O)N1[C@H](CO)[C@@H](c2ccccc2)C12CN(C(=O)NC1CCCC1)C2	nt	nt	nt	nt	-1	nt
CS(=O)(=O)c1ccc(Cl)c(NC(=O)CSc2nnc(C3CC3)n2C2CC2)c1	-2	-6	1	1.4*	1	-16
NS(=O)(=O)c1ccc(NC(=O)COC(=O)C2CCCCC2)cc1	-1	nt	-2	44*	2	1
CC(C)(C)OC(=O)NCc1ccc(CNC(=O)c2[nH]cnc2C(=O)Nc2ccccc2F)cc1	nt	2	nt	43*	nt	nt
Cc1ccc(CNC(=O)COC(=O)c2cccnc2Cl)cc1	-4	-2	0	43*	nt	11
COCC(=O)Nc1ccc2c(c1)C(=O)N(C)C[C@@H](OC)[C@@H](C)CN(C(=O)c1cnccn1)[C@H](C)CO2	nt	0	nt	0	-2	nt
C[C@@H]1CCCCO[C@H](CN(C)S(=O)(=O)c2cccs2)[C@@H](C)CN([C@@H](C)CO)C(=O)c2cc(NS(=O)(=O)c3ccc(F)cc3)ccc2O1	nt	0	nt	0	7	nt
Cc1noc(C)c1NC(=O)Nc1ccc2c(c1)C(=O)N([C@H](C)CO)C[C@H](C)[C@H](CN(C)Cc1ccc3c(c1)OCO3)O2	nt	-3	nt	0	-1	nt
C[C@@H]1CCCCO[C@H](CN(C)Cc2ccc(C(=O)O)cc2)[C@H](C)CN([C@H](C)CO)C(=O)c2cc(NS(=O)(=O)c3cccs3)ccc2O1	nt	0	nt	0	21*	nt
Cc1cccc(S(=O)(=O)N2CC[C@@H]3[C@H]2c2cc(C4=CCCCC4)ccc2N[C@@H]3CO)c1	nt	-3	nt	0	2	nt
CO[C@H]1CN(C)C(=O)c2cc(NC(=O)Nc3cccc(Cl)c3)ccc2OC[C@@H](C)N(C)C[C@@H]1C	nt	nt	nt	0	nt	nt
NCCCn1c(C(=O)c2cc(Cl)c(N)c(Cl)c2)c2ccccc2[n+]1[O-]	3	-13	2	0	40*	-8
CCc1cc2c(=O)c(-c3nc4ccccc4n3C)coc2c(CN2CCCCC2)c1O	-3	-4	0	0	34*	-8
COc1ccccc1C(=O)N1C[C@H]2[C@@H](c3ccccc31)[C@@H](CO)N2Cc1ccc(F)cc1	nt	-3	nt	0	16*	nt
COc1ccc(C(=O)c2c(C)c3cc(C)ccc3n2CC(O)CN2CCOCC2)cc1 (configuration not stated)	-10	nt	1	44*	10	12
SMILES	dFosB act	PglD DTNB	CDK5 p35 inh	FGF22 binding	SIRT5 inh	PvdQ inh
O=C(CCc1nnc(CCCCc2ccccc2)o1)NCc1cccc(F)c1	3	-5	-1	0	-3	12
CCc1ccccc1NC(=O)CSc1nc2n[nH]c(C)c2c(=N)n1-c1ccc(OC)cc1	15	-1	0	nt	nt	-12
CN(C)S(=O)(=O)n1cc(/C=C(\NC(=O)c2ccccc2)C(=O)NCCCn2ccnc2)c2ccccc21	2	3	1	0	-3	-6
C[C@H]1CN([C@@H](C)CO)C(=O)Cc2cc(NS(=O)(=O)c3ccccc3)ccc2O[C@H]1CN(C)S(=O)(=O)c1cn(C)cn1	nt	-1	nt	0	-2	nt
COc1ccc(C(=O)Nc2nc(CC(=O)NCCc3cccc(OC)c3)cs2)cc1	-12	nt	-1	0	5	-4
COC(=O)CSc1nnc(CNC(=O)c2ccc(S(=O)(=O)N(C)C)cc2)n1C	-2	nt	2	43*	1	-7
c1ccc(-c2csc(N3CCSCC3)n2)cc1	-5	nt	0	0	1	7
CCCc1cc(=O)n2[nH]c(C)nc2n1	1	10	-1	nt	nt	-12
C[C@H]1CCCCO[C@H](CN(C)C(=O)Nc2ccc(C(F)(F)F)cc2)[C@@H](C)CN([C@@H](C)CO)C(=O)c2cc(NS(=O)(=O)c3ccccc3)ccc2O1	nt	0	nt	0	5	nt
Cc1nnc(SCC(=O)NC(=O)Nc2ccc3c(c2)OCCO3)s1	-4	nt	0	43*	-4	3
O=C(NCCc1c[nH]c2ccccc12)c1ccc(Br)o1	1	5	0	2.3*	-2	-12
Cc1ccc(C2=NCCn3c2c2ccc(C(F)(F)F)cc2[n+]3[O-])cc1	-4	-2	0	43*	0	-11
CCNC(=O)Nc1ccc2c(c1)C(=O)N(C)[C@H]1CC[C@@H](CC(=O)Nc3ccccc3)O[C@@H]1CO2	nt	-2	nt	0	-4	nt
O=C(C[C@@H]1CC[C@H](NC(=O)Nc2ccc(F)cc2)[C@H](CO)O1)NCCN1CCCC1	nt	2	nt	0	2	nt
CO[C@@H](CN(C)C(=O)c1ccccc1F)[C@@H](C)CN([C@H](C)CO)S(=O)(=O)c1ccc(C)cc1	nt	3	nt	0	-3	nt
Cc1ccc(NC(=O)Nc2ccc3c(c2)C(=O)N(C)[C@@H]2CC[C@@H](CC(=O)O)O[C@H]2CO3)cc1	nt	3	nt	0	0	nt
OCC1CCCN(C2CCN(Cc3nc(Cc4cccc(C(F)(F)F)c4)no3)CC2)C1 (configuration not stated)	0	nt	1	43*	3	-8
COc1ccc(NC(=O)c2cc(S(=O)(=O)N3CCCC3)ccc2OC)cc1	-7	0	1	0	-3	-6
COc1ccc(CN(C)C[C@H]2OCCCC[C@@H](C)Oc3ccc(NC(=O)NC4CCCCC4)cc3C(=O)N([C@@H](C)CO)C[C@H]2C)cc1	nt	2	nt	0	-4	nt
